Records with an inconclusive call do not appear. Calls of active or inactive are those of the source.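 How the source made its calls, unless noted: active means inhibition above 50%, about 3 SD of the validation set; inactive means the rest.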
Experiments:
[1] = yeast TOR pathway RPL19A-GFP modulators, primary screen, cell-based, S. cerevisiae, multiplex flow cytometry (AID 1862; in the data active means percent of DMSO control GFP below about 86%;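 further: lower values mimic rapamycin by blocking the RPL19A rise seen in DMSO cells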); settings: S. cerevisiae RPL19A-GFP strain, flow cytometry fluorescence, 3 h; at 10 µM; stronger effect = lower value
[2] = modulators of MEP2-GFP levels in yeast, primary screen, S. cerevisiae, multiplex flow cytometry (AID 1867;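 active means GFP response, as percent of the DMSO control, above the screen-wide mean plus 3 SD, about 139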;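 further: median GFP channel fluorescence of barcode-gated MEP2-GFP cells measured by flow cytometry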); settings: S. cerevisiae MEP2-GFP strain, 3 h, at 10 µM, stronger effect = higher value, 100% means same as DMSO wells
[3] = modulators of CIT2-GFP expression in yeast, primary screen, S. cerevisiae, GFP fusion, multiplex flow cytometry (AID 1870;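 active means percent response above a set limit, the screen-wide mean plus 3 SD, cut at about 130% in these data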;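 further: barcoded CIT2-GFP strain pooled with four other GFP strains with rapamycin as positive control; median GFP fluorescence per well over plate mean of DMSO wells so 100% = DMSO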); settings: 3 h, at 10 µM, stronger effect = higher value
[4] = modulators of LAP4-GFP expression in yeast, primary screen, S. cerevisiae, multiplex flow cytometry (AID 1873;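 active means GFP signal, as percent of the solvent control, above the screen mean plus 3 SD, about 149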); settings: 3 h, at 10 µM, stronger effect = higher value
[5] = modulators of AGP1-GFP expression in yeast TOR pathway, primary screen, cell-based, multiplex flow cytometry, S. cerevisiae (AID 1887;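 active means GFP signal above the screen-wide mean plus 3 SD, that is over about 124.5% of the solvent control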;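 further: AGP1-GFP fusion strain of S. cerevisiae within a five-strain barcoded multiplex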); settings: 3 h, at 10 µM, stronger effect = higher value
[6] = inhibitors of CD8+ T cell-vesicle binding, pilot screen, LFA-1/ICAM-1 modulator project, MLPCN validation set, flow cytometry (AID 2523;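 active means response below a set limit, under 55% cells CD8-positive and vesicle-bound, and CD8 cells' 90th-percentile brightness under 279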;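 on vesicle binding response: mean PE anti-B7-1 fluorescence of CD8+ cells relative to row control; 100% = QL9-loaded vesicles with DMSO vehicle in the same plate row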); settings: 2C mouse CD8+ T cells, at 7 µM, stronger effect = lower value; double positive events: measured here: CD8+/vesicle+ event percentage
[7] = target: Integrin beta-1 (Homo sapiens) + Integrin alpha-4 (Homo sapiens) (UniProt P13612+P05556); experiment: inhibition of HUTS-21 binding to VLA-4, pilot screen, VLA-4 allosteric modulator project, U937 cells, HUTS-21 mAb, flow cytometry, validation set (AID 2674); settings: HUTS-21 LIBS mAb binding, at 6.7 µM, stronger effect = higher value, binding induced by LDV ligand;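 further: antibody binding induced by the VLA-4 ligand LDV present at three times its Kd; 0% = LDV ligand with antibody and no compound and 100% = antibody without LDV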
Integrin beta-1 (Homo sapiens) + Integrin alpha-4 (Homo sapiens), sequence (P05556 whole entry, looked up): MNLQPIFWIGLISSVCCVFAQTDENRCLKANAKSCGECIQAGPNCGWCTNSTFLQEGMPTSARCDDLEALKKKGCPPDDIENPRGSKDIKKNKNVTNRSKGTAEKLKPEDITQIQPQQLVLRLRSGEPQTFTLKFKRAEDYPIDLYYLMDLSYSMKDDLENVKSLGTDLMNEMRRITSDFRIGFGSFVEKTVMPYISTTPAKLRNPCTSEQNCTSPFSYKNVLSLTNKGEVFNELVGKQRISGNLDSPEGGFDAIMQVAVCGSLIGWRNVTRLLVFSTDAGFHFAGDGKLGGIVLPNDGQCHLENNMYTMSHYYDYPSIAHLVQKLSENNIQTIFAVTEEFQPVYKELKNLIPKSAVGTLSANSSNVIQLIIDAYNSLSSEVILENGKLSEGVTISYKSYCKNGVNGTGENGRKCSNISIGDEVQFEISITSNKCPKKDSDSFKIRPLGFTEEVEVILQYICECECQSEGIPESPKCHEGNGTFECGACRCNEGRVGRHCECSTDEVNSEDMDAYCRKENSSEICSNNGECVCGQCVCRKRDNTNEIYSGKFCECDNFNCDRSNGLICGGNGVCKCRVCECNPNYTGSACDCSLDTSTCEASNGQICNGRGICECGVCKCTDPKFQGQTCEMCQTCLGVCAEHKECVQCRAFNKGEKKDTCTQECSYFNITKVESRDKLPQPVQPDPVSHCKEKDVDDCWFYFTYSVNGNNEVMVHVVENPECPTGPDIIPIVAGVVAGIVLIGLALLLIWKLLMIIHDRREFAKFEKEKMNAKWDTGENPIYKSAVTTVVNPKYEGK
Integrin beta-1 (Homo sapiens) + Integrin alpha-4 (Homo sapiens), sequence (P13612 whole entry, looked up): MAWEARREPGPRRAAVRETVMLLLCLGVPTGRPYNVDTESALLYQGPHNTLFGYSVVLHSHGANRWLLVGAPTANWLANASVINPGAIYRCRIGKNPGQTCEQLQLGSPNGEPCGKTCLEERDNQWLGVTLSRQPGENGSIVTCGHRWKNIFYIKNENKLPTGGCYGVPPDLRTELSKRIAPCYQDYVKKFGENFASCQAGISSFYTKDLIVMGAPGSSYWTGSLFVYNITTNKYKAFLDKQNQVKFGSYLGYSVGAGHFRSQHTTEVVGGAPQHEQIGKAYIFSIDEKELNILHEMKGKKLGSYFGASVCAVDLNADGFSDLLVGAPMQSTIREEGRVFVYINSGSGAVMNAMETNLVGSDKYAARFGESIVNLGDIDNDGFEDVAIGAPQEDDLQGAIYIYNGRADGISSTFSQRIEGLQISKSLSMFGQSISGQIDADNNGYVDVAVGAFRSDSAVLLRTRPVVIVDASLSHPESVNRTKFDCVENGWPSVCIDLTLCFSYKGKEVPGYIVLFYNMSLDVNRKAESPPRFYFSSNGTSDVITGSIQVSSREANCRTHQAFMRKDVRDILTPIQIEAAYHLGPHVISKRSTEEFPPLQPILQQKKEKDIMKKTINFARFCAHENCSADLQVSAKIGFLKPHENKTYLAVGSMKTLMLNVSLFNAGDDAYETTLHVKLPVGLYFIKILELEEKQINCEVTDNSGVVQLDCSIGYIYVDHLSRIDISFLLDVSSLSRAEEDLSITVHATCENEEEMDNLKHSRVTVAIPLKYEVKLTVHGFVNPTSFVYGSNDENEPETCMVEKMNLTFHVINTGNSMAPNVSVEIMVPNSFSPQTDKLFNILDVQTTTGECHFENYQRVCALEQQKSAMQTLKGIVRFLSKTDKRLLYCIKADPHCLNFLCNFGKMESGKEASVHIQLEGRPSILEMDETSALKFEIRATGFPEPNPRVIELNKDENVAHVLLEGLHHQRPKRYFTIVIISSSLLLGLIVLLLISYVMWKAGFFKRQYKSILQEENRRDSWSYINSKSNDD

[8] = superoxide lowering in aged yeast cells, pilot screen, validation compound set (AID 2706;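 active means superoxide response below 65% of plate, a cut near 3 SD across the whole screen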;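 further: yeast exposed to compound for one week at 30 degrees C before staining; 100% = mean of all compound wells on the same plate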); settings: S. cerevisiae aging, superoxide DHE fluorescence; at 10 µM; stronger effect = lower value
[9] = target: Beta-adrenergic receptor kinase 1 (Homo sapiens) (UniProt P25098); experiment: GRK2 binders displacing RNA aptamer, biochemical, validation, human GRK2, bead flow cytometry (AID 488806;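 active means aptamer binding inhibition above 30%, about 3 SD of noise from non-fluorescent compounds; inactive means inhibition at or below 30%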); settings: bead-bound GRK2, FAM-aptamer displacement, at 10 µM, stronger effect = higher value
Beta-adrenergic receptor kinase 1 (Homo sapiens), sequence (P25098 whole entry, looked up): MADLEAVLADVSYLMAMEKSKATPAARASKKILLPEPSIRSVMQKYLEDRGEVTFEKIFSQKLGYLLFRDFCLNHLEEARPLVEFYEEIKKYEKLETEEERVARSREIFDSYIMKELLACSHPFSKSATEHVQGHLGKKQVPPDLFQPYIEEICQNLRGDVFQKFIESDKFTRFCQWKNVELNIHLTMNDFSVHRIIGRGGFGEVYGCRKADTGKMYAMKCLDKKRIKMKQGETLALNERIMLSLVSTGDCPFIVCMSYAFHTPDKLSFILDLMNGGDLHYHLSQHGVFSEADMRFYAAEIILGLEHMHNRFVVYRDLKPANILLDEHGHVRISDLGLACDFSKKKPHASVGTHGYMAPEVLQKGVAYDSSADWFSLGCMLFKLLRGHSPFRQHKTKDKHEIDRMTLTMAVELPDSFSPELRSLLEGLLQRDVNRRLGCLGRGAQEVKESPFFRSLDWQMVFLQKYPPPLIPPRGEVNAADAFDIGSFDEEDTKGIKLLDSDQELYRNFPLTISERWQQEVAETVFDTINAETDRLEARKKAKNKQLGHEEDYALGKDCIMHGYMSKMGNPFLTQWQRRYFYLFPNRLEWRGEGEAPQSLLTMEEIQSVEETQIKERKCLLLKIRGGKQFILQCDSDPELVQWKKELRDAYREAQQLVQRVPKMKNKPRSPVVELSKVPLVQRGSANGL

[10] = target: Beta-2 adrenergic receptor (Homo sapiens) (UniProt P07550); experiment: beta2AR agonists driving receptor internalization, pilot screen, cell-based, FAP fluorogen, flow cytometry, validation set (AID 504459;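 active means percent response above 42, roughly 3 SD of non-fluorescent test compounds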;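 further: agonist-driven loss of surface beta2AR via internalization measured by FAP dye flow cytometry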); settings: Am2.2-beta2AR cells, FAP surface receptor flow cytometry; at 10 µM; stronger effect = higher value
Beta-2 adrenergic receptor (Homo sapiens), sequence (P07550 whole entry, looked up): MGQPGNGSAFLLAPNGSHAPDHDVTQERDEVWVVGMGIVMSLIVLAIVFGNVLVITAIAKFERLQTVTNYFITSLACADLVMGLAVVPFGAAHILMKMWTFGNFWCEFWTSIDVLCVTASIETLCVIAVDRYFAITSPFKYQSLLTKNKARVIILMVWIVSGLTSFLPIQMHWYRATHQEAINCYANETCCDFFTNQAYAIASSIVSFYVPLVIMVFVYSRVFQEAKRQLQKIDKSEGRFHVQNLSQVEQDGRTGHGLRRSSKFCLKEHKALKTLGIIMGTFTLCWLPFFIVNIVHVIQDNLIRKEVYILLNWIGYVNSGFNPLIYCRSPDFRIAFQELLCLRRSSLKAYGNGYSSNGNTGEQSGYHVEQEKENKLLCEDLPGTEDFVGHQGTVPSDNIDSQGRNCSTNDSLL

[11] = target: AP-2 complex subunit beta (Homo sapiens) (UniProt P63010); experiment: inhibitors of arrestin peptide binding to AP2, pilot screen, biochemical, validation set, GST-AP2 beads, flow cytometry (AID 504541;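 active means inhibition above 54%, about 3 SD of non-fluorescent compounds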;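 further: AP2 carries R879A mutation and is captured from E. coli lysate; bead-bound FITC arrestin peptide fluorescence measuring arrestin peptide binding to AP2; 0% = DMSO wells and 100% = excess unlabeled arrestin peptide control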); settings: FITC arrestin peptide, at 10 µM, stronger effect = higher value, AP2 beta2 appendage fragment, R879A mutant
AP-2 complex subunit beta (Homo sapiens), sequence (P63010 whole entry, looked up, the tested form may be a part, one chain of several): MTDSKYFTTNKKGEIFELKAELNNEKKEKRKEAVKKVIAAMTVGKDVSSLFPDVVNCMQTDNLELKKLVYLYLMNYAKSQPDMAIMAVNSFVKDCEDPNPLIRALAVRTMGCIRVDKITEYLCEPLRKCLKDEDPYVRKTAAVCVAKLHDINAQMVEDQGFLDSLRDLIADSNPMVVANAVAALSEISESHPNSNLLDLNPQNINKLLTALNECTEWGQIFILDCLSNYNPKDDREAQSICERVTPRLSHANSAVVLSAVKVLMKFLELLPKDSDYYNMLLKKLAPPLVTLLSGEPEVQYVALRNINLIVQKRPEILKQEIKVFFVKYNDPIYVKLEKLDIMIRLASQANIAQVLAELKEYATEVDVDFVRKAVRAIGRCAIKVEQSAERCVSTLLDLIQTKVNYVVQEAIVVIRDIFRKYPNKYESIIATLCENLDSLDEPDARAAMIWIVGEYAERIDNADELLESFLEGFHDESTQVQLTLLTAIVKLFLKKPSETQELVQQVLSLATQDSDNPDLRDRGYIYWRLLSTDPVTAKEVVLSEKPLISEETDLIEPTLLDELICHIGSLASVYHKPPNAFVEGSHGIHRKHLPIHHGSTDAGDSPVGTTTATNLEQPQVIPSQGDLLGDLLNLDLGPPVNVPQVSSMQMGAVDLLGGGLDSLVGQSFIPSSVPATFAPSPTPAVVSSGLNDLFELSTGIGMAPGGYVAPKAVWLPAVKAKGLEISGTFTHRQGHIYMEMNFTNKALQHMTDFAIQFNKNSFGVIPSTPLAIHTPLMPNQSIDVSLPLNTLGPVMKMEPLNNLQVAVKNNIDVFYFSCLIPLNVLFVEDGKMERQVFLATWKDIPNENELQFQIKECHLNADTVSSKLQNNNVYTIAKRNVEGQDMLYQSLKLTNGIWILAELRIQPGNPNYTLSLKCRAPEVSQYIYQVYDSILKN

[12] = yeast V-ATPase proton transport modulators, S. cerevisiae, pHLuorin, HTS validation (AID 504600; in the data active means response above about 15%;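 further: plate controls were DMSO for no effect and reference compound for full effect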); settings: S. cerevisiae pHLuorin cytosolic pH, at 10 µM, stronger effect = higher value
[13] = system: anti-desmoglein-3 scFv antibody binding to human DSG3; experiment: inhibitors of anti-DSG3 scFv binding to DSG3, pilot screen, biochemical, validation compound set, bead-based, flow cytometry (AID 588368;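 active means binding below the plate cutoff, the plate median minus 3 SD, with a reading above zero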;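 further: signal is the median channel fluorescence of bead-bound GFP antibody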); settings: Protein G beads, DSG3-Fc, scFv-GFP binding, at 10 µM, stronger effect = lower value
[14] = inhibitors of fungal efflux pumps CDR1, CDR2, MDR1, pilot screen, validation compound set, multiplex, phenotypic (AID 588506;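 active means efflux inhibition above 0.42, the validation set average plus 4 SD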;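 further: Nile Red retained in cells so higher fluorescence means more efflux inhibition; 0 = negative control wells and 1 = enniatin B 25 µM full block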); settings: S. cerevisiae pump-expressing triplex, Nile Red efflux flow cytometry; at 10 µM; stronger effect = higher value; the pumps come from Candida albicans
[15] = target: ATP-binding cassette sub-family B member 6 (Homo sapiens) (UniProt Q9NP58); experiment: ABCB6 transporter inhibitors, pilot screen, K562-ABCB6 cells, flow cytometry, validation set (AID 588550;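 active means inhibition above the screen-wide mean plus 3 SD, about 51%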;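 further: 0% = DMSO wells and 100% = benzethonium chloride 70 µM positive control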); settings: K562-ABCB6 porphyrin accumulation, 1 h, at 10 µM, stronger effect = higher value
ATP-binding cassette sub-family B member 6 (Homo sapiens), sequence (Q9NP58 whole entry, looked up): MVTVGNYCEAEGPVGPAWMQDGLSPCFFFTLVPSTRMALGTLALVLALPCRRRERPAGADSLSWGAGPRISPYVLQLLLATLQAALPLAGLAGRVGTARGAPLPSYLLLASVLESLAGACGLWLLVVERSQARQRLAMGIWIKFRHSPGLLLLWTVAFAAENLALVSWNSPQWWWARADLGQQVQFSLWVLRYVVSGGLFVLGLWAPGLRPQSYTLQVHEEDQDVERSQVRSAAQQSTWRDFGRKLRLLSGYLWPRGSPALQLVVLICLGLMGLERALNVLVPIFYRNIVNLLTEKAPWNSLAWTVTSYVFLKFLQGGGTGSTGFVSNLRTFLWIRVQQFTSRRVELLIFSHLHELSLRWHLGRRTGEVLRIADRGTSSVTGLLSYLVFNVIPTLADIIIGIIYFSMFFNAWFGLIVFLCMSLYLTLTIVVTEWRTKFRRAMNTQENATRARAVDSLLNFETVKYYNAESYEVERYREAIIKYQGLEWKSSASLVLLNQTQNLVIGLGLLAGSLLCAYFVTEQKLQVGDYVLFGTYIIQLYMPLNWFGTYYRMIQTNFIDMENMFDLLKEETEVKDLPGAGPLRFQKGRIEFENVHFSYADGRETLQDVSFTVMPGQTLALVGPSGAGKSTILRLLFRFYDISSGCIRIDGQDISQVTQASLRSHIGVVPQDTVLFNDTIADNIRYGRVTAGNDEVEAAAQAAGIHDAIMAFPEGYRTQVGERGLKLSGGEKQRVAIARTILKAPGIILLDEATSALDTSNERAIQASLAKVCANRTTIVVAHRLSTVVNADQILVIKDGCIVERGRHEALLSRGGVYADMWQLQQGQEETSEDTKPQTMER

[16] = promoters of myeloid differentiation in arrested cells, primary screen, cell-based, GFP/MAC1 double positive, flow cytometry, validation set (AID 588685;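 active means differentiation response of at least 50%, scaled between solvent and reference control, from cells with both markers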;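 further: compound exposure lasts four days before antibody staining and flow analysis; 0% = DMSO wells and 100% = 5 µM fulvestrant positive control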); settings: ER-HoxA9 marrow cells, stronger effect = higher value, normalized: vehicle 0, fulvestrant 100

Row | SMILES | percent of DMSO control GFP [1] | GFP response vs DMSO [2] | percent response of DMSO control [3] | GFP response vs DMSO [4] | GFP response, % of DMSO [5] | double positive events [6] [%] | vesicle binding response [6] | inhibition [7] | superoxide response (% of plate) [8] | aptamer binding inhibition [9] | response [10] | inhibition [11] | response [12] | binding (% of control) [13] | efflux inhibition (fraction of control) [14] | inhibition [15] | differentiation response [16]
1 | CC(C(=O)O)c1cccc(C(=O)c2ccccc2)c1 (stereo not given) | 102% (inactive) | 107% (inactive) | 97.6% (inactive) | 110% (inactive) | 107% (inactive) | 67.3 | 145% (inactive) | 4.27% (inactive) | 97.3% (inactive) | 4% (inactive) | 6.64% (inactive) | -7.83% (inactive) | -2.55% (inactive) | 101% (inactive) | 0.36 (inactive) | 20% (inactive) | -7.5% (inactive)
2 | COc1ccc2c(C=O)cn(C)c2c1 | 89.8% (inactive) | 137% (inactive) | 103% (inactive) | 82% (inactive) | 85% (inactive) | 66.8 | 151% (inactive) | 6.46% (inactive) | 87.5% (inactive) | 7% (inactive) | -0.49% (inactive) | 9.51% (inactive) | -4.19% (inactive) | 105% (inactive) | 0.27 (inactive) | 11% (inactive) | 4.91% (inactive)
3 | CC(C)CCn1c(N2CCc3ccccc3C2)nc2c1c(=O)[nH]c(=O)n2C | 92.6% (inactive) | 128% (inactive) | 108% (inactive) | 83.1% (inactive) | 83.3% (inactive) | 54.4 | 184% (inactive) | -6.15% (inactive) | 98% (inactive) | -2% (inactive) | -18.6% (inactive) | 2.58% (inactive) | 2.15% (inactive) | 104% (inactive) | -0.24 (inactive) | 12% (inactive) | -4.91% (inactive)
4 | O=C(/C=C/c1ccc2c(c1)OCO2)NCc1ccc(F)cc1 | 101% (inactive) | 106% (inactive) | 95.4% (inactive) | 108% (inactive) | 99.7% (inactive) | 60.1 | 130% (inactive) | -3.57% (inactive) | 108% (inactive) | 2% (inactive) | -3.87% (inactive) | 55.2% (active) | -3% (inactive) | 98.4% (inactive) | 0.08 (inactive) | 2% (inactive) | 15.9% (inactive)
5 | COc1ccc2cc(C3(C)NC(=O)NC3=O)ccc2c1 (stereo not given) | 95.8% (inactive) | 116% (inactive) | 87.2% (inactive) | 117% (inactive) | 99.7% (inactive) | 60.5 | 147% (inactive) | -9.98% (inactive) | 104% (inactive) | 2% (inactive) | 2.16% (inactive) | -3.7% (inactive) | -5.94% (inactive) | 99.7% (inactive) | -0.06 (inactive) | 8% (inactive) | 7.2% (inactive)
6 | OCC(O)CN1CCN(c2ccccc2)CC1 (stereo not given) | 99.3% (inactive) | 103% (inactive) | 90.5% (inactive) | 103% (inactive) | 102% (inactive) | 59.4 | 145% (inactive) | 9.1% (inactive) | 99.2% (inactive) | 7% (inactive) | -29.2% (inactive) | -3.7% (inactive) | -24.2% (inactive) | 96.2% (inactive) | -0.04 (inactive) | 9% (inactive) | 11.8% (inactive)
7 | O=C(O)/C=C/c1cnc[nH]1 | 104% (inactive) | 108% (inactive) | 106% (inactive) | 101% (inactive) | 112% (inactive) | 59.9 | 93.5% (inactive) | 2.93% (inactive) | 98.6% (inactive) | -2% (inactive) | -4.55% (inactive) | -0.6% (inactive) | -0.43% (inactive) | 103% (inactive) | 0.755 (active) | 10% (inactive) | -13.3% (inactive)
8 | O=C1[C@@H]2CSCN2C(=O)CN1Cc1ccc(F)cc1 | 107% (inactive) | 95.2% (inactive) | 106% (inactive) | 82% (inactive) | 94.8% (inactive) | 61.3 | 235% (inactive) | -3.16% (inactive) | 111% (inactive) | 2% (inactive) | 5.93% (inactive) | -4.78% (inactive) | -2.17% (inactive) | 83.8% (inactive) | -0.21 (inactive) | 6% (inactive) | -21.6% (inactive)
9 | CC1(C)CC(=O)C2=C(C1)c1c(ccc3ccccc13)NC2c1ccco1 (stereo not given) | 98.8% (inactive) | 105% (inactive) | 93.9% (inactive) | 123% (inactive) | 99.5% (inactive) | 57 | 182% (inactive) | -8.62% (inactive) | 107% (inactive) | 6% (inactive) | 14.4% (inactive) | 13.8% (inactive) | 1.12% (inactive) | 104% (inactive) | -0.06 (inactive) | 3% (inactive) | 28% (inactive)
10 | CN(CCO)CC(O)Cn1cnc2c1c(=O)n(C)c(=O)n2C (stereo not given) (tested in a mixture with another compound) | 101% (inactive) | 109% (inactive) | 100% (inactive) | 106% (inactive) | 112% (inactive) | 62.5 | 211% (inactive) | 14.2% (inactive) | 93.2% (inactive) | -1% (inactive) | -18.1% (inactive) | -3.41% (inactive) | -1.98% (inactive) | 103% (inactive) | -0.09 (inactive) | 7% (inactive) | -3.02% (inactive)
